Cycloheximide cs: counter-screen hit for Shiga toxin inhibitors, cycloheximide; cell reporter, cycloheximide protein synthesis inhibition counterscreen; max response, %; 300,000 compounds, 12% hits; AID 2314; in the data active = max response mostly above about 13%, no sharp cut-off; inactive = mostly below about 14%; note: read at 38.3 µM for the half of the compounds with a filed dose; 0% is about no effect
Pf growth 48h: inhibits P. falciparum growth in the first generation, 48 h; P. falciparum luciferase growth in erythrocytes, 48 h; Potency, µM (series often up to 28.7 µM), for the others: at the top dose activity change, negative = inhibition, usual class: inhibitors; 310,000 compounds, 5.9% hits; note: potency is the fitted concentration of half-maximal effect; % is set by controls: 0 for no effect and ±100 for the full control effect
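Read-out is firefly luciferase luminescence from an integrated reporter in P. falciparum, so falling signal marks reduced parasite growth. Infected erythrocytes were at 2% hematocrit and 0.1% parasitemia (final) in Albumax-supplemented RPMI 1640.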
NS1 inh: blocks influenza NS1 protein function. Potency, µM (series often up to 46.1 µM), without a hit: top-dose activity, positive = more growth. 270,000 compounds, 0.4% hits. AID 2326; calls by dose curve; note: potency is the fitted concentration of half-maximal effect; actives are rising curves; nearly all actives have a fitted effect of over 50% in size
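Recovery from NS1-induced slow growth read by OD600 in budding yeast switched to galactose assay medium (pH 6.0, -URA) at 1:100 dilution. Compound 23 nl per well; the matching strain lacking NS1 serves as control.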
Pf growth 96h: P. falciparum growth inhibition at 96 hour, primary screen for plastid delayed-death inhibitors. Potency, µM (highest dose often 28.7 µM), for the others: at the top dose activity change, negative = inhibition, hits mostly inhibitors. P. falciparum luciferase reporter growth, 96 h. AID 504834. 320,000 compounds, 6.9% hits; note: potency is the fitted concentration of half-maximal effect; % is set by controls: 0 for no effect and ±100 for the full control effect
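Luminescence readout: decreased luciferase signal marks inhibited growth of reporter-expressing P. falciparum in infected red cells (2% hematocrit, 0.05% parasitemia final), exposed to compound two generations (96 h, 37 C, 5% CO2).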
Shiga inhibitor: inhibitors of Shiga toxin in Vero cells; AID 2315; 290,000 compounds, 9.2% hits; inhibition, % at 38.7 µM; Vero cells, Shiga toxin protein synthesis inhibition reporter; in the data active = inhibition mostly above about 28%, no sharp cut-off; inactive = mostly below about 43%; note: 0% is about no effect
* hit, by the source's call; i = inactive; u = inconclusive; x = no result shown; [ ] = remark or other dose. Hits are enriched below; roughly 21% of the tested compounds scored in any of these assays. Unless noted, calls come from the whole dose curve; as a rule, active = well fitted inhibition curve with a large enough effect; inconclusive = small, poorly fitted or top-dose-only effect, or another doubt; inactive = no such curve, though single readings can be large or run the other way.

SMILES	Cycloheximide cs	Pf growth 48h	NS1 inh	Pf growth 96h	Shiga inhibitor
CCOc1ccc(NC(=S)N2CCN(c3ccc(N4CCOCC4)nn3)CC2)cc1	9	u	x	25%	3
O=C(Nc1ccccn1)c1cccc(S(=O)(=O)N2CCCc3ccccc32)c1	x	7.4µM*	x	10µM*	x
N#Cc1ccc2ccn(CC(=O)NCc3ccccc3)c2c1	4	-18%	2%	x	-10
COc1ccc(C(=O)C2CCCN(Cc3cnc(N4CCCC4)s3)C2)cc1OC (stereo unspecified)	-2	u	0%	u	-6
CC1=C(C(=O)Nc2ccccc2)C(c2ccco2)C(C#N)=C(SCc2ccccc2)N1 (stereo unspecified)	7	8.3µM*	-2%	x	-8
CCc1ccc(N(C(C)=O)c2nc(CCl)cs2)cc1	29*	23%	-2%	94%	48
Cc1ccccc1CNC(=O)Nc1ccc(Cl)cc1	34*	109%	0%	7%	69*
COc1ccc(C(=O)Nc2ccc(N3CCOCC3)cc2)cc1S(=O)(=O)N1CCOCC1	x	43%	x	9%	x
O=C(Nc1ccccn1)Nc1ccccc1[N+](=O)[O-]	40*	67%	-7%	u	47*
CCC(=O)c1c[nH]c(C(=O)NCCc2ccccn2)c1	26*	34%	15%	34%	42
CN(CC(=O)Nc1cccc(F)c1)C(=O)C1CC(=O)N(Cc2ccccc2)C1 (stereo unspecified)	-1	u	6%	4%	13
CCC(=O)c1ccc(OCC(O)CNC(C)c2ccccc2)cc1 (stereo unspecified)	-1	-16%	-17%	-23%	-2
CCC(=O)Nc1cc(-c2nc3ncccc3o2)ccc1Cl	4	61%	1%	u	-12
COc1cccc(C2=CC(c3ccc(N(C)C)cc3)n3nnnc3N2)c1 (stereo unspecified)	25*	31%	0%	0%	50*
Cc1cc(NC(=O)C2CCCCC2)nc2c1c(=O)oc1ccccc12	5	15%	-40%	6.6µM*	-17
COc1ccccc1C1CC(c2ccccc2)=NN1C(=S)Nc1ccccc1 (stereo unspecified)	14	3.3µM*	x	u	5
CCCCn1c(/C=N/Nc2nc3ccccc3[nH]2)nc2ccccc21	2	1.9µM*	-42%	u	11
Cc1c(NC(=O)c2cc(-c3cccc(Cl)c3)on2)c(=O)n(-c2ccccc2)n1C	-3	-3%	1%	190%	7
COc1cc(/C=N/NC(=O)c2cncc(Br)c2)cc([N+](=O)[O-])c1O	0	u	1%	u	2
COc1cc(O)c(C(CC(=O)N2CCN(c3ccccc3)CC2)c2cc(OC)c(OC)c(OC)c2)c(OC)c1 (stereo unspecified)	0	12µM*	-11%	10µM*	23
O=C(N/N=C/c1ccccc1)c1ccc(OCc2ccccc2)cc1	4	20%	x	-22%	2
COc1cc2c(cc1OC)C1(CCCC1)CNC2c1cccc([N+](=O)[O-])c1 (stereo unspecified)	-13	u	-1%	3.3µM*	-26
CN(C)CCN(Cc1ccco1)C(=O)c1oc2ccccc2c1NC(=O)COc1ccccc1	-4	u	-26%	80%	-4
CCOC(=O)c1c(-c2ccccc2)csc1NC(=O)c1ccc(S(=O)(=O)N2CC(C)OC(C)C2)cc1 (stereo unspecified)	-1	10µM*	9%	9.3µM*	-1
CCN1CCN(C(=O)c2cnn3c(C(F)F)cc(-c4ccc(C)cc4)nc23)CC1	-3	u	0%	7.4µM*	-15
SMILES	Cycloheximide cs	Pf growth 48h	NS1 inh	Pf growth 96h	Shiga inhibitor
C/C(Cn1cnc([N+](=O)[O-])n1)=N\NC(=O)c1cccc(F)c1	25*	136%	0%	7%	96*
COc1ccc(C(=O)c2c[nH]c(C(=O)NCCCN3CCOCC3)c2)cc1	-2	0%	5%	1%	11
Cc1nc(-c2ccccc2)sc1C1(C)CC(c2ccc([N+](=O)[O-])cc2)=NO1 (stereo unspecified)	-3	43%	0%	50%	-2
CCSc1ncnc2sc(C)c(C)c12	-5	25%	-9%	7%	-6
CC(=O)c1c(C)nc2ccc(C)cc2c1-c1ccccc1	-2	-16%	-4%	u	-32
CC(C)COc1ccc(C(=O)N/C(=C\c2cccc([N+](=O)[O-])c2)C(=O)OC(C)C)cc1	-3	0.15µM*	12%	13%	11
O=C(N/N=C/c1ccc([N+](=O)[O-])s1)c1cccc(Br)c1	-2	4.1µM*	2%	4.1µM*	5
COC(=O)c1cnn(-c2ccc(F)cc2F)c1/C=N/NC(N)=S	1	-8%	0%	-2%	24
COc1ccc(NC(=O)CN2C(=O)N(C)Cc3ccccc32)c(C)c1	-1	5%[5.75 µM]	x	15µM*	-5
Cc1cccc(NC(=O)CN(C)S(=O)(=O)c2ccc(Cl)cc2)n1	-2	-3%	-4%	30%	13
O=C(CSc1nc(O)cc(=O)n1-c1ccccc1)Nc1ccc2c3c(cccc13)CC2	-2	u	u	8.3µM*	2
CCCn1c(NCc2ccc(N(C)C)cc2)nc2ccccc21	21	x	-19%	-8%	5
COc1ccc(CCNC(=O)CN(Cc2ccc(Cl)cc2)S(C)(=O)=O)cc1	-2	15%	-4%	-14%	-5
CC(C)CC(=O)Nc1nnc(S(=O)(=O)N2CCCCCC2)s1	-5	3%	-8%	2%	-7
C=CCOC(Cn1ccnc1)c1ccc(Cl)cc1Cl (stereo unspecified)	x	4.1µM*	x	3.4µM*	x
CC[C@@]12C(=O)N(c3cccc(F)c3)C(=O)N1[C@H](c1ccc(F)cc1)[C@@H]1C(=O)N(C3CCCCC3)C(=O)[C@@H]12	-4	-25%	1%	u	-6
O=C(Nc1ccc(F)cc1F)c1cc2ccccc2oc1=O	20*	-1%	17%	104%	53*
Cc1ccc2[nH]c3c(c2c1)CN(C(=O)CN1CCN(c2cccc(C)c2C)CC1)CC3	-2	u	8%	x	5
O=C1OC(c2ccccc2)=C/C1=C\N1CCOCC1	7	95%	-5%	17%	-4
CCOc1ccccc1NC(=O)CSc1ccc(-c2ccco2)nn1	-1	-14%	-4%	u	-5
O=C(NNC(=O)c1ccc(S(=O)(=O)N2CCCCC2)cc1)c1ccc(F)cc1	-8	8%	5%	-4%	-6
O=C(c1cc(COc2cccc(C(F)(F)F)c2)on1)N1C[C@H]2CC[C@H]1C2	30*	18%	-77%	36%	80*
COc1ccc(-c2ccc(=O)n(Cc3cccc([N+](=O)[O-])c3)n2)cc1	10	-25%	x	-27%	-5
Cc1ccccc1N(Cc1cc(=O)[nH]c2ccccc12)C(=O)C(C)C	1	15µM*	-1%	u	13
C/C(CC(=O)Nc1ccc2c(c1)OCCO2)=N\NC(=O)c1ccc([N+](=O)[O-])cc1Cl	14	-11%	22%	-2%	4
COc1ccc(-n2c(SCC(=O)Nc3ccccc3C)nc(O)c(Cc3ccccc3)c2=O)cc1	8	-14%	17%	u	-4
COc1cccc(C2C(=O)N(C3CCCCC3)CC(=O)N2Cc2ccc(F)cc2)c1 (stereo unspecified)	2	x	1%	u	-3
CN1CCC(=C2c3ccccc3CC(=O)c3sccc32)CC1	-3	15µM*	-2%	10µM*	-14
CC(C)C(C(=O)NC(C)(C)C)N(CCN1CCOCC1)C(=O)CNS(=O)(=O)c1ccccc1 (stereo unspecified)	-2	-11%	0%	1.9µM*	-4

Screening data: PubChem, National Center for Advancing Translational Sciences (NCATS)
